Results published in PubChem BioAssay AID504616 (Sanford-Burnham Center for Chemical Genomics, 2011).
The other results are listed elsewhere or left out. The source made the active and inactive calls.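 Rule for the calls: active = mean activity change at or below -40% when tested at 20 µM; inactive = the rest.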

Experiment: detection-step artefacts after finished caspase reaction – biochemical, fluorescence, Rh110, 20 µM, artefact control for Apaf-1 activator project, confirmation (AID 504616)
Conditions: quenched caspase reaction, Ex480/Em540, at 20 µM

Fluorescence interference (activity change), inactive:
CC1COc2ccccc2N1C(=O)c1cccnc1Cl (stereo not given) 0.54%
C=CC1=C(C(=O)O)N2C(=O)[C@@H](NC(=O)/C(=N/OCC(=O)O)c3csc(N)n3)[C@H]2SC1 3.12%
Brc1ccc(/C=N/N2CCN(C3c4ccccc4-c4ccccc43)CC2)s1 -2.39%
COc1ccc(C2c3ccc(O)cc3Oc3ncn(CCCO)c(=N)c32)cc1OC (stereo not given) -0.45%
CC(=O)NC(=S)NNC(=O)c1ccc(Br)cc1 -5.11%
CCCC(=O)Nc1nc2ccc(NC(=O)c3c(F)c(F)c(OC)c(F)c3F)cc2s1 7.74%
CCOc1ccc(N=C2NC(=O)S/C2=C\c2ccc(O)cc2)cc1 -1.26%
O=C(CN1C(=O)C2C3C=CC(C3)C2C1=O)NCCc1ccccc1Cl (stereo not given) -3.43%
C=C(C)C(=O)Nc1cccc(C2=NOC3(C2)C[C@H](C(N)=O)N(C(=O)C(c2ccccc2)c2ccccc2)C3)c1 (stereo not given in full) 7%
Nc1cc(C(F)(F)F)ccc1N1CCOCC1 -1.22%
Cc1ccc(S(=O)(=O)c2c(N)n(C)c3nc4ccccc4nc23)cc1 -4.76%
O=C(CSc1ccc(-c2ccc(-n3cccn3)cc2)nn1)Nc1ccc([N+](=O)[O-])cc1 2.63%
COc1ccc(C2CC(c3ccccc3)Nc3ncnn32)cc1 (stereo not given) -9.02%
COc1cccc(C(=O)Nc2ccc(N3CCCC3)cc2)c1 2.88%
CCOCCCNC(=O)c1c[nH]c2cc(C)ccc2c1=O 8.21%
